Laboratory results taken from PubChem BioAssay AID1499 (Sanford-Burnham Center for Chemical Genomics, 2009).
The whole screen tested about 93,000 compounds, of which about 65 (0.07%) were called active.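 How the source made its calls: active means 10 µM primary screen giving 50% or more activity, confirmed by 40% or more on retest at that dose; inactive means the rest.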 Shown is part of a subset that was picked to be rich in actives.

target: Integrin beta-2 (Homo sapiens) + Integrin alpha-M (Homo sapiens) (UniProt P05107+P11215); assay: enhancers of CD11b/CD18 adhesion to fibrinogen, primary screen, K562 cells, luminescence (AID 1499); conditions: ATPlite luminescence, at 10 µM, stronger effect = higher value
Sequence (P05107 whole entry, looked up, other chains not shown): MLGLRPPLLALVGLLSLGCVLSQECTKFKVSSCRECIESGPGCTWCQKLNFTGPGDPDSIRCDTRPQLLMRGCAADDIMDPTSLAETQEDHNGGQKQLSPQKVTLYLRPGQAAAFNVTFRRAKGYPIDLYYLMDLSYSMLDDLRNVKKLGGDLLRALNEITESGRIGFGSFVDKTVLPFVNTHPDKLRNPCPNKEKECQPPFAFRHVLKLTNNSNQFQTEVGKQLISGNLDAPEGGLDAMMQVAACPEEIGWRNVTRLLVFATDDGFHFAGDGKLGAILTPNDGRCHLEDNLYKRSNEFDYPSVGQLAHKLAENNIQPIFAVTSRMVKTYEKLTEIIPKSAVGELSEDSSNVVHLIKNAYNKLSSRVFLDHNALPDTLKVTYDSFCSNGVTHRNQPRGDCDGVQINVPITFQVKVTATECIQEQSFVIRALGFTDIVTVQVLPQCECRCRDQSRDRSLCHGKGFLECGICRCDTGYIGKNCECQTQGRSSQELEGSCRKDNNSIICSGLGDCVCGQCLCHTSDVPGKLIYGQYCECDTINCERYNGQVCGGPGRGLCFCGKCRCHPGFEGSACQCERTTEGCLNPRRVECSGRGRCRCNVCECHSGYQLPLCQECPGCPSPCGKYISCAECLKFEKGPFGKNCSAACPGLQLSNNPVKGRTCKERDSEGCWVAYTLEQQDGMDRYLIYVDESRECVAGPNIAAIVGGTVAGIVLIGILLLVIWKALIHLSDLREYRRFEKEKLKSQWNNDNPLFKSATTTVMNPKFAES

activation, inactive:
O=C(CSc1nc2ccccc2c(=O)n1CCCO)N1CCc2ccccc21 2.1%
O=C(NNC(=S)Nc1ccc(Br)cc1Cl)c1ccco1 -7.7%
COc1ccc(C2Nc3ccccc3C(=O)N2c2ccc(F)cc2)cc1Cn1nnc2ccccc21 (stereo unspecified) -1.9%
Cc1ccc(O)c(CCc2ccccc2)n1 -3.8%
O=C(NC(=S)Nc1ccc(NC(=O)c2cccs2)cc1)c1ccc([N+](=O)[O-])cc1 55.8%
CN(Cc1cccs1)C(=O)Cc1c[nH]c2ccccc12 -1.9%
O=C(Cn1nnc(-c2ccccc2)n1)NCc1ccc2c(c1)OCO2 -1.1%
CCCCNC(=O)CSc1nc2ccc(NC(=O)CSc3nnc(N)s3)cc2s1 -3.6%
COc1ccc(-c2csc(NC(=O)CCCc3cccs3)n2)cc1 -1.8%
CC(=O)Nc1ccc(Nc2c([N+](=O)[O-])cc(S(C)(=O)=O)cc2[N+](=O)[O-])cc1 -0.7%
Cc1c(Br)c([N+](=O)[O-])nn1CC(=O)Nc1sc2c(c1C(=O)OC(C)C)CCC(C)C2 (stereo unspecified) 10.3%
CSCC[C@H](NC(=O)OC(C)(C)C)C(=O)N/N=C/c1cc2ccc(C)cc2nc1Cl 1.8%
O=C(CN1CCN(c2ccccn2)CC1)N1CCc2ccccc21 3.8%
O=C(Nc1ccc2c(c1)OCO2)c1ccc(N2C(=O)c3ccccc3C2=O)cc1 23.5%
C/C(=N\NC(=O)CCn1nc(C)cc1C)C(C)(C)C 2.8%
CC(C)NC(=S)N1CCN(S(C)(=O)=O)CC1 0.6%
COc1ccc2oc(-c3cccc(NC(=O)CSc4ccc(Cl)cc4)c3)nc2c1 13.1%
COc1ccc(Br)cc1CN(C)CC(=O)Nc1cc([N+](=O)[O-])ccc1OC -0.1%
CCOC(=O)C1=C(C)N=C2c3ccccc3C(=O)C2C1c1ccc(Br)cc1 (stereo unspecified) 4.9%
Cc1csc(=Nc2ccccc2)n1CCO 0.8%
CC(C)Nc1nnc(SCC(=O)/C=C2\N(C)c3ccccc3C2(C)C)s1 0%
CCN(c1ccc(NC(=O)COC(=O)CCc2nc3ccccc3n2-c2ccccc2)cc1)C(C)C 5.2%
Cc1cccc(NC(=S)Nc2ccc3cn[nH]c3c2)c1 0.1%
CC(C)C(=O)Nc1ccc2c3c(cccc13)CC2 -4.8%
CCOC(=O)c1c(NC(=O)C2CCN(S(=O)(=O)c3ccc(Cl)cc3)CC2)sc2c1CCCC2 15.1%
CCC1CCCCN1C(=S)Nc1ccc(SC(F)F)cc1 (stereo unspecified) 1.7%
COc1ccc(Nc2nc(N)nc(CSC(=S)N3CCC(C)CC3)n2)cc1 2.4%
Cc1ccc(-c2nnc(SCC(=O)N/N=C/c3cccs3)n2-c2ccc(C)cc2)cc1 9%
Brc1ccc(-c2csc(N/N=C/c3ccc4c(c3)OCO4)n2)cc1 18.4%
O=C(Cn1cnc2ccccc21)N/N=C/c1ccco1 -5.8%
O=C(CSc1nc2ccccc2[nH]1)Nc1nc(-c2ccccc2)c(-c2ccccc2)o1 -6.7%
O=C(Nc1nnc(SCc2ccccc2Cl)s1)c1cccc([N+](=O)[O-])c1 -9.7%
COc1ccc(/C=C2/C(=O)OCc3cc(OC)c(OC)cc32)c(OC)c1 4%
COC(=O)c1ccc(OCC(O)CN(CCO)CC(O)Cn2ccc3ccccc32)cc1 (stereo unspecified) 8.9%
O=C(CCCN1C(=O)/C(=C/c2ccco2)SC1=S)Nc1ccccc1 2.1%
N#CC1(NC(=O)COc2ccc3oc4ccccc4c3c2)CCCCC1 10.2%
CCN(C(=O)COC(=O)c1c(NC(C)=O)sc(C)c1C)C1CCS(=O)(=O)C1 (stereo unspecified) 0.3%
CCOC(=O)C1CCN(c2ccc(C(=O)O)cc2[N+](=O)[O-])CC1 -3.3%
Cc1cc(C(=O)CSc2nc(N)cc(=O)[nH]2)c(C)n1-c1cccc(F)c1 16.6%
O=C(CCCCCNC(=O)c1ccccc1)N/N=C/c1ccccc1 -6.5%
Cc1ccc(-n2c(SCC(=O)N3c4ccccc4Sc4ccccc43)nnc2-c2ccncc2)cc1 7.2%
Cc1cccc2cc(CN(Cc3cccs3)C(=S)NCc3ccco3)c(=O)[nH]c12 3.8%
O=C(Cc1c[nH]c2ccccc12)N/N=C/c1cccc(F)c1 1%
Cc1c(C(=O)NCCN2C(=O)S/C(=C\c3cccs3)C2=O)cccc1[N+](=O)[O-] 23%
Cc1cc(C)c(NC(=S)N2CCCC2C(=O)O)c(C)c1 (stereo unspecified) -3.4%
CC(NC(=O)CSc1nc2c(cc1C#N)CN(C)CC2)c1ccccc1 (stereo unspecified) -1.5%
CC(C)N1C(=O)N(c2ccccc2)C(C)(O)CC1(C)C (stereo unspecified) 3.2%
Cc1cc(C)c[n+](-c2nc3ccccc3nc2[N-]S(=O)(=O)c2cccs2)c1 2.1%
CCc1nnc(NC(=O)[C@@H](NC(=O)c2cccc(C)c2)C(C)C)s1 -1.2%
Cc1cccc(NC(=O)Cn2c(=O)n(Cc3ccccc3)c(=O)c3c(C)c(C)sc32)c1 6.7%
Cc1ccc2nc(SCc3cn4c(C)cc(C)nc4n3)[nH]c2c1 -2.3%
CCOCCCNC(=O)C(=O)NCCCOCC -2.3%
Cc1cccc(OCc2ccc(C(=O)Nc3ccc(F)cc3)cc2)c1 -6.2%
O=C(NCCc1ccccn1)c1cc(-c2ccc(Cl)cc2)nc2ccccc12 0.7%
Cc1ccc(-c2nc(C)sc2CC(=O)OCC(=O)Nc2c(F)cccc2F)cc1 -4%
COCCCNC(=O)Cn1cc(/C=C(\C#N)C(=O)N2CCN(c3ccccc3)CC2)c2ccccc21 0%
OC(COCC1COc2ccccc2O1)CN1CCN(c2ccc(F)cc2)CC1 (stereo unspecified) 4.1%
CCCCC(O)(CCCC)C(=O)NN(C(=O)CCl)c1ccccc1 3.4%
COc1ccc(C(CC(=O)Nc2ccc(C)cc2)NC(=O)C(F)(F)F)cc1 (stereo unspecified) -0.4%
O=C(Nc1ccccc1F)c1ccccc1-c1ccccc1 0.5%
O=C(/C=C/c1ccccc1)Nc1nnc(SCC(=O)c2ccc3ccccc3c2)s1 59.6%
COc1cc2c3c(c1)/C(=C1/SC(=S)NC1=O)C(=O)N3C(C)(C)C=C2C -7.7%
COc1ccc(OC)c(/C=C/C(=O)OCC(=O)Nc2ccc3c(c2)OCCO3)c1 -3.7%
Cc1ccc(-c2csc(NC(=O)c3cccs3)n2)cc1 3.8%
COc1ccc(NC(=O)c2ccc(C#CC(C)(C)O)cc2)cc1 2.8%
CNc1ccc(NC(C)=O)cc1[N+](=O)[O-] 2.9%
C=CCn1c(SCn2nnc3ccccc3c2=O)nnc1-c1ccc(Cl)cc1 4.1%
CCOC(=O)NC(=O)CSc1nnc(SCCC(=O)O)s1 -3.3%
CCOC(=O)c1c(/N=C/c2cc(C)ccc2O)sc2c1CCC2 -6%
Cc1c(Cl)cnc(NC(=O)COC(=O)c2ccc(S(=O)(=O)NCc3ccco3)cc2)c1Cl 12.8%
Cc1cc([N+](=O)[O-])ccc1NC(=O)C1CCCO1 (stereo unspecified) 1.8%
CC(C)CCSc1ncnc2c1oc1nc3c(cc12)COC(C)(C)C3 6.2%
CCCn1c(C)cc(/C=C(\C#N)C(=O)OCC(=O)Nc2cc(OC)c(OC)c(OC)c2)c1C 3%
COc1ccccc1OCCC(=O)OCC(=O)NCc1ccccc1 3.3%
Cc1c(C(=O)Nc2cccc(-c3nnc4n3CCCCC4)c2)oc2ccccc12 0.4%
CC(=O)N1CCN(CC(=O)Nc2ccc(SC(F)F)cc2)CC1 2.9%
CN(C)CCCNC(=S)NCc1ccc(Cl)cc1 2.8%
Cc1cc(C)cc(C(=O)N2CCN=C2SCc2ccc([N+](=O)[O-])cc2)c1 0.8%
O=C(Oc1ccc([N+](=O)[O-])cc1)c1ccc(Cl)c(S(=O)(=O)N2CCCCC2)c1 -4.7%
CCOc1ccc(NC(=O)COc2ccc(C(=O)NC3CCCc4ccccc43)cc2OC)cc1 (stereo unspecified) 37%
COC(=O)c1ccc(NC(=O)CSc2nncc3ccc(OC)c(OC)c23)cc1 3%
COc1ccc2c(CN3CCN(S(=O)(=O)c4cccs4)CC3)cc(=O)oc2c1 1.6%
CCCN(CCC)c1c([N+](=O)[O-])c(=O)oc2ccccc12 2.9%
Cc1ccc(NC(=O)CN(C)Cc2ccc(F)cc2)c([N+](=O)[O-])c1 -1%
CCOC(=O)c1oc2c(CN3CCN(C)CC3)c(O)ccc2c(=O)c1-c1ccc(Br)cc1 2%
COC(=O)Cc1ccc(NC(=S)NCc2ccccc2)cc1 1.6%
COC(=O)C1=C(NC(=O)C(C)(C)C)CCS1 1.8%
Cc1nnc(SCC(=O)N2CCOCC2)[nH]c1=O -6.4%
COc1cc(Cl)c(C)cc1NC(=O)COC(=O)c1cc(SC)ccc1Cl 0.1%
COc1ccc(NC(=O)CN2C(=O)C(c3ccccc3)=NC23CCCCCC3)cc1OC -1.4%
CN(C)CCCO/N=C(\c1ccccc1)c1ccncc1 3.7%
